Measurements reported in PubChem BioAssay.
“And” between values parts separate entries of the source, which are not always exact repeats. Equal entries are not always repeated. The source made the active and inactive calls.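 Rule for the calls, unless noted: active = normalized viability below 100% at a tested concentration; inactive = the rest.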

What was measured:
[1] = Wnt pathway potentiators raising nuclear beta-catenin – imaging, WNT3A-conditioned medium, mouse C2C12, NPC library, primary screen (AID 1117326; in the data active = nuclear beta-catenin stimulation mostly above about 4.2%, no sharp cut-off; inactive = mostly below about 10%); conditions: stronger effect = higher value
[2] = stimulators of insulin release from INS-1E, primary screen, cell-based, 5 mM glucose, NPC library (AID 1117329;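 active = compound raises insulin release from rat beta cells at 5 mM glucose, no numeric limit stated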); conditions: rat INS-1E insulin secretion, at 10 µM, stronger effect = higher value
[3] = growth inhibition of GSK3B-pretreated HCT116 cells – cell-based, CellTiter-Glo, 0.2 to 20 µM (AID 1117336;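 active = compounds lowering colon cancer cell viability after pretreatment blocking the GSK3B kinase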); conditions: HCT116 viability after GSK3B inhibitor, at 20 µM, stronger effect = higher value
[4] = inhibition of endothelial tube formation, primary screen, imaging, VEGF stimulated, CD31 staining, tube area, NPC library (AID 1117340;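 active = compound that reduces growth-factor-driven endothelial tube area in a mixed cell culture, no cutoff stated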); conditions: VEGF-stimulated ADSC/ECFC co-culture, at 10 µM, stronger effect = higher value
[5] = GLP1 release stimulators, primary, NCI-H716, NPC library (AID 1117341;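 active = compound raises GLP1 secretion from the human gut endocrine cells, with no numeric limit stated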); conditions: NCI-H716 cells, at 10 µM, stronger effect = higher value
[6] = HCT116 colon cancer cell growth inhibition, primary screen, CellTiter-Glo luminescence, NPC library (AID 1117342;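 active = compounds that lower survival of HCT116 colon cancer cells in the luminescence readout, no numeric limit stated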); conditions: at 20 µM (top of the series)
[7] = reduced SW480 viability measured with CellTiter-Glo, NPC library, primary (AID 1117343;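 active = compounds that lower viability of the colon cancer cells in the luminescence readout, with no numeric limit stated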); conditions: CellTiter-Glo luminescence; at 20 µM (top of the series)
[8] = NPC library primary testing for decreased DLD-1 cell viability via CellTiter-Glo (AID 1117346;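 active = compounds that lower survival of DLD-1 colon cancer cells in the luminescence readout, no cutoff given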); conditions: DLD-1 viability, CellTiter-Glo luminescence; at 20 µM (top of the series)
[9] = molecular target: 6-phosphogluconate dehydrogenase, decarboxylating (Homo sapiens) (UniProt P52209); assay: inhibition of human phosphogluconate dehydrogenase – biochemical, recombinant enzyme, NADPH absorbance, primary screen (AID 1159550;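 active = at least 20% inhibition of 6-phosphogluconate dehydrogenase activity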); conditions: recombinant 6PGD, NADPH absorbance 341 nm; at 10 µM; stronger effect = higher value
[10] = modulation of C. elegans fzo-1 (AID 1259413; call rule not given here;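 note: fzo-1 mutant C. elegans worms in liquid wells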); conditions: C. elegans fzo-1 modulator screen, mean read-out; stronger effect = higher value
[11] = EMT-state selective cytotoxicity in co-culture – imaging, PC-3E GFP, TEM4-18 mCherry, primary screen (AID 1345086;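 active = compounds killing one labelled cell type while sparing the other, by normalised counts and ratio limits, not self-fluorescent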;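 for all read-outs here: cells exposed to compound for 72 h before imaging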;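 for red/green cell ratio (normalised): normalised mesenchymal count divided by normalised epithelial count so high means epithelial killing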); conditions: PC-3E GFP / TEM4-18 mCherry co-culture, imaging cell counts, at 1 µM; for red/green cell ratio (normalised): actives lie on both sides, counts scaled to control wells, 1 = unselective
[12] = MELAS cybrid and Rieske KO viability enhancers – cell-based, MELAS cybrids, Rieske KO mouse fibroblasts, CellTiter-Glo, primary screen (AID 1508586;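 active = mean z-score across replicates of 1.96 or higher in either the MELAS or the Rieske mutant cell line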;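 note: z relative to plate mean and SD of compound and empty wells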); conditions: low glucose
[13] = molecular target: NAD(+) hydrolase SARM1 (Homo sapiens) (UniProt Q6SZW1); assay: blocking NAD cleavage by SARM1 SAM-TIR – cell lysate, NAD-Glo luminescence (AID 1508614;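 active = compound whose remaining NAD level is above about 45 nM, limit read from the data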;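 note: higher remaining NAD means stronger inhibition of SARM1 NADase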); conditions: SAM-TIR HEK293T lysate NADase, at 1 µM, stronger effect = higher value
[14] = molecular target: Mitogen-activated protein kinase 7 (Homo sapiens) (UniProt Q13164); assay: Gal4-ERK5 driven luciferase induction – cell-based, HTS, primary screen (AID 1508626;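 active = luciferase signal above three times the same-plate solvent-only control wells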;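 note: luciferase driven by Gal4-ERK5 fusion binding five Gal4 sites before minimal TATA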); conditions: HeLa Gal4-ERK5 transactivation, 18 h, at 5 µM, stronger effect = higher value
[15] = tested on: F380Y; assay: BK channel mutant inhibitors and activators – cell-based, U2OS BacMam, thallium flux, beta subunits, selectivity assay, profiling panel (AID 1259406;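 active = thallium flux through the channel raised or lowered by more than 3 SD from vehicle-only wells, actives on both sides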;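 note: initial slope of Thallos dye fluorescence rise after thallium is added; log ratio against the mean of 0.3% DMSO vehicle wells on the same plate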); conditions: U2OS BacMam BK variants, at 30 µM
[16] = tested on: F380Y/beta1; assay: as above; conditions: U2OS BacMam BK variants, at 30 µM
[17] = tested on: F380Y/beta2Delta; assay: as above; conditions: U2OS BacMam BK variants, at 30 µM
[18] = drug combination growth inhibition, ovarian cancer – cell-based, oncology-focused library, rucaparib conditional, profiling panel (AID 1508598); conditions: patient-derived ovarian cancer cells, CellTiter-Glo viability, 144 h, stronger effect = lower value
[19] = measured here: epithelial PC-3E GFP cell survival
[20] = measured here: mesenchymal TEM4-18 mCherry cell survival
[21] = MELAS cybrid survival, CellTiter-Glo 48 h, stronger effect = higher value
[22] = Rieske KO mouse fibroblast survival, CellTiter-Glo 72 h

Chain of 6-phosphogluconate dehydrogenase, decarboxylating (Homo sapiens) (P52209 whole entry, looked up): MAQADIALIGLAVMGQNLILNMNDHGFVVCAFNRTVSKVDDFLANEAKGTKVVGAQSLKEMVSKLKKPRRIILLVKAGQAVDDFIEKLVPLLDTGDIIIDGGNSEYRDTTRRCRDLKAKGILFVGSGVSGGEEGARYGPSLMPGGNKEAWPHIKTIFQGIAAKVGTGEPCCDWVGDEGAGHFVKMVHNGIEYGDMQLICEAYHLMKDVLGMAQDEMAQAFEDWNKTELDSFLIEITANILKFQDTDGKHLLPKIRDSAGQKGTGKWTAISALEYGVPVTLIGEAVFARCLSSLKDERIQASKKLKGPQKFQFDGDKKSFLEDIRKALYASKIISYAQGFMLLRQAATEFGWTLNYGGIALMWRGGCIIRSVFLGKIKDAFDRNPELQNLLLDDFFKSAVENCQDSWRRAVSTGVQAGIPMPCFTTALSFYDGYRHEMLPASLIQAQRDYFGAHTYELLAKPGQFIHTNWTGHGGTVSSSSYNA
Chain of NAD(+) hydrolase SARM1 (Homo sapiens) (Q6SZW1 whole entry, looked up, the tested form may be a part): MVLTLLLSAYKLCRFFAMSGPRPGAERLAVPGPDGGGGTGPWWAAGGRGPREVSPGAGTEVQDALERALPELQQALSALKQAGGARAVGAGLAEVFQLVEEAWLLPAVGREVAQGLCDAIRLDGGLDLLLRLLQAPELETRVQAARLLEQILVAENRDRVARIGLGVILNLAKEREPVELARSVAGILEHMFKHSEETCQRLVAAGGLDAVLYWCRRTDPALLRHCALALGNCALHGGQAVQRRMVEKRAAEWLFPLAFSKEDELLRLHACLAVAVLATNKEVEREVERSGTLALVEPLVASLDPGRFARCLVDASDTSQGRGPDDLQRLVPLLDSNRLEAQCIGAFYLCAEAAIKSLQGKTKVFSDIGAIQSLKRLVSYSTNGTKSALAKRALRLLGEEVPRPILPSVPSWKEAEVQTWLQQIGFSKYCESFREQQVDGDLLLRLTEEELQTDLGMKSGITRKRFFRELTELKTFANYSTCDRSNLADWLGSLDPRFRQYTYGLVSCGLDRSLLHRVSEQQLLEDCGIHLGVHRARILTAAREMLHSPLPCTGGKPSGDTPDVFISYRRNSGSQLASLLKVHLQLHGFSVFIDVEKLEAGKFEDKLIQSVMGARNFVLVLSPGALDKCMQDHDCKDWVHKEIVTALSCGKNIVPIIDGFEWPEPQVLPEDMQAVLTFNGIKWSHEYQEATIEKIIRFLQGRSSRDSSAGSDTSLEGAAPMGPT
Chain of Mitogen-activated protein kinase 7 (Homo sapiens) (Q13164 whole entry, looked up, the tested form may be a part): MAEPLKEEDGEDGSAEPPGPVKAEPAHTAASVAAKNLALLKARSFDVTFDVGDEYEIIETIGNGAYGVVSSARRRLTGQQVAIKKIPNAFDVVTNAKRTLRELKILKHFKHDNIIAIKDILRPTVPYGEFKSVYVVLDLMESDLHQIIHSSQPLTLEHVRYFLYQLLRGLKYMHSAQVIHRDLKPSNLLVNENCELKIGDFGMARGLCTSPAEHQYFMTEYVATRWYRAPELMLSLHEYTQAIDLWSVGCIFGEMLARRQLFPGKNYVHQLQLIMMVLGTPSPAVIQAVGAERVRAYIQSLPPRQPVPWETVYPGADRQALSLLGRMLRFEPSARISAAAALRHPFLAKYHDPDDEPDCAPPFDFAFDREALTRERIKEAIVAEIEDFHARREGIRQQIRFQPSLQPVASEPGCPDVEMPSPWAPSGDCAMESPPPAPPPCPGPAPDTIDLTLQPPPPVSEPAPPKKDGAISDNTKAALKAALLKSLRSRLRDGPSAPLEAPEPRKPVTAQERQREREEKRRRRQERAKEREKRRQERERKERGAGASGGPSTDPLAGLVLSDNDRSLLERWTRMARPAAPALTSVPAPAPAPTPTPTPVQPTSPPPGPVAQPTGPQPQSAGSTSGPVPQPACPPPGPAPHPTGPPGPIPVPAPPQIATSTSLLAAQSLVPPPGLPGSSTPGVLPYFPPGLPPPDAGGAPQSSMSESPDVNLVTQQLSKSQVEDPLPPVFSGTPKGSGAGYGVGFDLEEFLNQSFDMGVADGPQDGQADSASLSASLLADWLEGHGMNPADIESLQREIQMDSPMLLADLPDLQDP

Question: With `CCCc1nc2c(C)cc(-c3nc4ccccc4n3C)cc2n1Cc1ccc(-c2ccccc2C(=O)O)cc1` as the compound, how does the nuclear beta-catenin stimulation ([1]; at 10 µM) read?
Answer: 3.7% (inactive)

Question: And the nuclear beta-catenin stimulation ([1]; stimulation, at 2 µM)?
Answer: 1.8%

Question: What about the insulin secretion stimulation [2] of the same compound?
Answer: -0.5% (inactive)

Question: And the viability decrease [3]?
Answer: -22.6% (inactive)

Question: And the tube area decrease [4]?
Answer: 8% (inactive)

Question: What about the GLP1 secretion stimulation [5] of the same compound?
Answer: 1.1% (inactive)

Question: What about the inhibition of viability [6] of the same compound?
Answer: 42% (inactive)

Question: And the viability decrease (inhibition) [7]?
Answer: 94.1% (active)

Question: And the viability decrease (inhibition) [8]?
Answer: 36.3% (inactive)

Question: And the inhibition [9]?
Answer: 2.16% (inactive)

Question: And the mean signal [10]?
Answer: 236 (inactive)

Question: What about the red/green cell ratio (normalised) [11] of the same compound?
Answer: 0.63 (inactive)

Question: And the normalised cell number [11, 19]?
Answer: 1.26

Question: And the normalised cell number [11, 20]?
Answer: 0.8

Question: What about the z-score [12, 21] of the same compound?
Answer: -0.258 (inactive) and 0.956 (inactive) and -0.424 (inactive)

Question: What about the z-score [12, 22] of the same compound?
Answer: 0.516 and 0.961 and -0.332

Question: And the remaining NAD [13]?
Answer: 10 nM (inactive)

Question: And the luciferase signal [14]?
Answer: 96 AU (inactive)

Question: And the log fold change Tl+ flux [15]?
Answer: -0.0745 (inactive)

Question: And the log fold change Tl+ flux [16]?
Answer: 0.00163 (inactive)

Question: And the log fold change Tl+ flux [17]?
Answer: 0.025 (inactive)

Question: Which nuclear beta-catenin stimulation ([1]; at 10 µM) does the source give for `CC1=C(/C=C/C(C)=C/C=C/C(C)=C/C(=O)O)C(C)(C)CCC1` here?
Answer: 8.6% (inactive)

Question: And the nuclear beta-catenin stimulation ([1]; stimulation, at 2 µM)?
Answer: 8.1%

Question: What about the insulin secretion stimulation [2] of the same compound?
Answer: 1.8% (inactive)

Question: And the viability decrease [3]?
Answer: 102% (active)

Question: And the tube area decrease [4]?
Answer: -33.9% (inactive)

Question: And the GLP1 secretion stimulation [5]?
Answer: 14.4% (inactive)

Question: And the inhibition of viability [6]?
Answer: 102% (active)

Question: And the viability decrease (inhibition) [7]?
Answer: 142% (active)

Question: And the viability decrease (inhibition) [8]?
Answer: 104% (active)

Question: What about the inhibition [9] of the same compound?
Answer: -0.523% (inactive)

Question: What about the mean signal [10] of the same compound?
Answer: 223 (inactive)

Question: And the red/green cell ratio (normalised) [11]?
Answer: 0.69 (inactive)

Question: And the normalised cell number [11, 19]?
Answer: 1.34

Question: And the normalised cell number [11, 20]?
Answer: 0.93

Question: And the z-score [12, 21]?
Answer: -0.0661 (inactive) and 0.992 (inactive)

Question: And the z-score [12, 22]?
Answer: 0.0426 and 0.864

Question: And the viability ([18]; at 0.000305 µM, OCI-C5x cells, with rucaparib 10 µM, 100% = cells with rucaparib alone)?
Answer: 106% (inactive)

Question: And the viability ([18]; at 0.000305 µM, OCI-C5x cells, without rucaparib)?
Answer: 135% (inactive)

Question: What about the viability ([18]; at 0.000305 µM, OCI-P5x cells, with rucaparib 20 µM, 100% = cells with rucaparib alone) of the same compound?
Answer: 102% (inactive)

Question: What about the viability ([18]; at 0.000305 µM, OCI-P5x cells, without rucaparib) of the same compound?
Answer: 120% (inactive)

Question: And the viability ([18]; at 0.00122 µM, OCI-C5x cells, with rucaparib 10 µM, 100% = cells with rucaparib alone)?
Answer: 106% (inactive)

Question: And the viability ([18]; at 0.00122 µM, OCI-C5x cells, without rucaparib)?
Answer: 121% (inactive)

Question: What about the viability ([18]; at 0.00122 µM, OCI-P5x cells, with rucaparib 20 µM, 100% = cells with rucaparib alone) of the same compound?
Answer: 105% (inactive)

Question: What about the viability ([18]; at 0.00122 µM, OCI-P5x cells, without rucaparib) of the same compound?
Answer: 119% (inactive)

Question: And the viability ([18]; at 0.00488 µM, OCI-C5x cells, with rucaparib 10 µM, 100% = cells with rucaparib alone)?
Answer: 124% (inactive)

Question: What about the viability ([18]; at 0.00488 µM, OCI-C5x cells, without rucaparib) of the same compound?
Answer: 115% (inactive)

Question: What about the viability ([18]; at 0.00488 µM, OCI-P5x cells, with rucaparib 20 µM, 100% = cells with rucaparib alone) of the same compound?
Answer: 108% (inactive)

Question: And the viability ([18]; at 0.00488 µM, OCI-P5x cells, without rucaparib)?
Answer: 120% (inactive)

Question: And the viability ([18]; at 0.0195 µM, OCI-C5x cells, with rucaparib 10 µM, 100% = cells with rucaparib alone)?
Answer: 106% (inactive)

Question: And the viability ([18]; at 0.0195 µM, OCI-C5x cells, without rucaparib)?
Answer: 111% (inactive)

Question: And the viability ([18]; at 0.0195 µM, OCI-P5x cells, with rucaparib 20 µM, 100% = cells with rucaparib alone)?
Answer: 104% (inactive)

Question: What about the viability ([18]; at 0.0195 µM, OCI-P5x cells, without rucaparib) of the same compound?
Answer: 115% (inactive)

Question: What about the viability ([18]; at 0.0781 µM, OCI-C5x cells, with rucaparib 10 µM, 100% = cells with rucaparib alone) of the same compound?
Answer: 103% (inactive)

Question: And the viability ([18]; at 0.0781 µM, OCI-C5x cells, without rucaparib)?
Answer: 122% (inactive)

Question: And the viability ([18]; at 0.0781 µM, OCI-P5x cells, with rucaparib 20 µM, 100% = cells with rucaparib alone)?
Answer: 101% (inactive)

Question: What about the viability ([18]; at 0.0781 µM, OCI-P5x cells, without rucaparib) of the same compound?
Answer: 115% (inactive)

Question: What about the viability ([18]; at 0.313 µM, OCI-C5x cells, with rucaparib 10 µM, 100% = cells with rucaparib alone) of the same compound?
Answer: 103% (inactive)

Question: And the viability ([18]; at 0.313 µM, OCI-C5x cells, without rucaparib)?
Answer: 114% (inactive)

Question: And the viability ([18]; at 0.313 µM, OCI-P5x cells, with rucaparib 20 µM, 100% = cells with rucaparib alone)?
Answer: 98.8% (active)

Question: And the viability ([18]; at 0.313 µM, OCI-P5x cells, without rucaparib)?
Answer: 109% (inactive)

Question: And the viability ([18]; at 1.25 µM, OCI-C5x cells, with rucaparib 10 µM, 100% = cells with rucaparib alone)?
Answer: 101% (inactive)

Question: What about the viability ([18]; at 1.25 µM, OCI-C5x cells, without rucaparib) of the same compound?
Answer: 115% (inactive)

Question: What about the viability ([18]; at 1.25 µM, OCI-P5x cells, with rucaparib 20 µM, 100% = cells with rucaparib alone) of the same compound?
Answer: 92.2% (active)

Question: And the viability ([18]; at 1.25 µM, OCI-P5x cells, without rucaparib)?
Answer: 105% (inactive)

Question: What about the viability ([18]; at 5 µM, OCI-C5x cells, with rucaparib 10 µM, 100% = cells with rucaparib alone) of the same compound?
Answer: 101% (inactive)

Question: And the viability ([18]; at 5 µM, OCI-C5x cells, without rucaparib)?
Answer: 104% (inactive)

Question: And the viability ([18]; at 5 µM, OCI-P5x cells, with rucaparib 20 µM, 100% = cells with rucaparib alone)?
Answer: 93.6% (active)

Question: And the viability ([18]; at 5 µM, OCI-P5x cells, without rucaparib)?
Answer: 99.6% (active)

Question: And the remaining NAD [13]?
Answer: 10 nM (inactive)

Question: And the luciferase signal [14]?
Answer: 20 AU (inactive)

Question: And the log fold change Tl+ flux [15]?
Answer: 0.0395 (inactive)

Question: What about the log fold change Tl+ flux [16] of the same compound?
Answer: 0.0141 (inactive)

Question: What about the log fold change Tl+ flux [17] of the same compound?
Answer: -0.0201 (inactive)
